Measurements taken from ChEMBL document CHEMBL3988442, “University of Dundee, Small-Polar-MMV Screening Library” (2021).
For some of these results: Measured potencies and affinities stand elsewhere.

What was measured:
Set-up in all cases: scale not given: direction of the effect not stated beside the values
[1] = target: Protein translocase subunit SecA (Escherichia coli (strain K12)) (UniProt P10408); experiment: Assay to Identify E. coli SecA ATPase Inhibitors; format: functional; details: 30 µM
Chain of Protein translocase subunit SecA (Escherichia coli (strain K12)) (P10408 whole entry): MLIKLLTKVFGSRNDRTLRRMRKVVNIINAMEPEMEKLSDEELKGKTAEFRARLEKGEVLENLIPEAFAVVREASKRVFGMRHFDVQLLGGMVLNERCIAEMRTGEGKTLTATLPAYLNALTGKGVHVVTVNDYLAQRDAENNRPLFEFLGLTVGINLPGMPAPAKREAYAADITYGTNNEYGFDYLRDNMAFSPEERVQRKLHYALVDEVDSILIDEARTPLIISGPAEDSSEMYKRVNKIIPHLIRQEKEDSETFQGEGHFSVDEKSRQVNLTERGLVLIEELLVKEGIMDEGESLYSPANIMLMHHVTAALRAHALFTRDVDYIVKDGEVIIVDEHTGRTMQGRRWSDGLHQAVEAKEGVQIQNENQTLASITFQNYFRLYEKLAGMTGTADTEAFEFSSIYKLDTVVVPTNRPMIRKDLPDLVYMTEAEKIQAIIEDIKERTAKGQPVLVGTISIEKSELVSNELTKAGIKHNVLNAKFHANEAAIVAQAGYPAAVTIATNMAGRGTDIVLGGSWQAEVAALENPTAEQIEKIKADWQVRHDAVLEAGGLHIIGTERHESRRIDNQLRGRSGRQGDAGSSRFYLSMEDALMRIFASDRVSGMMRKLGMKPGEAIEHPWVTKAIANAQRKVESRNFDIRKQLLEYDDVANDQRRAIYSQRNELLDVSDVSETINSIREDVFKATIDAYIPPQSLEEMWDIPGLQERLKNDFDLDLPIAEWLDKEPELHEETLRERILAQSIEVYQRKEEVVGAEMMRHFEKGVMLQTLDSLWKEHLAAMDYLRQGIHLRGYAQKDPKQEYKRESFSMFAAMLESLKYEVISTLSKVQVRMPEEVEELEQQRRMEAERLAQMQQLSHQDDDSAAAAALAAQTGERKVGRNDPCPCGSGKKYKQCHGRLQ

[2] = target: T1, Ubiquitin-activating enzyme e1, putative (Leishmania donovani (strain BPK282A1)) (UniProt E9BSI1); experiment: Leishmania donovani Ubiquitin Activating Enzyme (LdE1); format: functional; details: 30 µM
T1 sequence (whole entry): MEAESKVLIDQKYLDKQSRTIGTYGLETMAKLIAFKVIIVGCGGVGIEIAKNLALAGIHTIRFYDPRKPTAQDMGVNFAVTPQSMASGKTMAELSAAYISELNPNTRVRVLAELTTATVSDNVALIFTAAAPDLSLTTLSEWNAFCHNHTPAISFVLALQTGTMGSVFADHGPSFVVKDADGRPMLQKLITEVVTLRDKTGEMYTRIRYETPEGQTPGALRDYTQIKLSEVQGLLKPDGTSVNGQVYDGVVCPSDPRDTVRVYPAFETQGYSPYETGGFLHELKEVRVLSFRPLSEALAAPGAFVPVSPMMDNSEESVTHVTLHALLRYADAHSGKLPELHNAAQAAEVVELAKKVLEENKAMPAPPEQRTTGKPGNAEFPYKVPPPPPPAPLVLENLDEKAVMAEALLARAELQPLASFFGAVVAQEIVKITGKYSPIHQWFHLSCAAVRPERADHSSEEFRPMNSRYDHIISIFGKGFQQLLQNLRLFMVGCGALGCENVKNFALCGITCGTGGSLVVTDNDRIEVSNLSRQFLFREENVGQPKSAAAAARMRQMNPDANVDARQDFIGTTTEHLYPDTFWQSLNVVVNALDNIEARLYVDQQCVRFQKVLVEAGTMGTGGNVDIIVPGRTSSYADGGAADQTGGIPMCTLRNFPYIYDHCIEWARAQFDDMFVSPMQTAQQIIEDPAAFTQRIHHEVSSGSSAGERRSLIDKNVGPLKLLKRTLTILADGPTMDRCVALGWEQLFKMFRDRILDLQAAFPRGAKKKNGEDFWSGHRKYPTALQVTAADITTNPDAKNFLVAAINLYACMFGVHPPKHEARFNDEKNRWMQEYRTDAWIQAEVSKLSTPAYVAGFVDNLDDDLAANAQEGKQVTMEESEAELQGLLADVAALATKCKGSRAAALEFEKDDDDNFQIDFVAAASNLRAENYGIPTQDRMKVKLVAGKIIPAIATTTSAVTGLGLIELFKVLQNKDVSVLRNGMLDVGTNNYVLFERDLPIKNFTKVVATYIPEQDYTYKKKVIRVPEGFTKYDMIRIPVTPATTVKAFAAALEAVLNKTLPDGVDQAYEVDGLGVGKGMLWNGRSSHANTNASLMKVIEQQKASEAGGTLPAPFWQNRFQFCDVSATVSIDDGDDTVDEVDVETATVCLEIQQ

[3] = target: AMP-activated protein kinase, AMPK (Homo sapiens) (UniProt P54646+O43741+P54619+Q9UGJ0+Q9Y478+Q13131+Q9UGI9); experiment: AMP-dependent Kinase enzyme assay. An in vitro enzyme assay that detects ADP turnover that is directly proportional to AMPK activity. This uses naive AMPK that is activated during the assay with MK-8722; format: functional; details: 30 µM
[4] = target: Sialic acid-binding Ig-like lectin 9 (Homo sapiens) (UniProt Q9Y336); experiment: Hs-Siglec9 ALPHAscreen SOP 20170721; details: 10 µM
Chain of Sialic acid-binding Ig-like lectin 9 (Homo sapiens) (Q9Y336 whole entry): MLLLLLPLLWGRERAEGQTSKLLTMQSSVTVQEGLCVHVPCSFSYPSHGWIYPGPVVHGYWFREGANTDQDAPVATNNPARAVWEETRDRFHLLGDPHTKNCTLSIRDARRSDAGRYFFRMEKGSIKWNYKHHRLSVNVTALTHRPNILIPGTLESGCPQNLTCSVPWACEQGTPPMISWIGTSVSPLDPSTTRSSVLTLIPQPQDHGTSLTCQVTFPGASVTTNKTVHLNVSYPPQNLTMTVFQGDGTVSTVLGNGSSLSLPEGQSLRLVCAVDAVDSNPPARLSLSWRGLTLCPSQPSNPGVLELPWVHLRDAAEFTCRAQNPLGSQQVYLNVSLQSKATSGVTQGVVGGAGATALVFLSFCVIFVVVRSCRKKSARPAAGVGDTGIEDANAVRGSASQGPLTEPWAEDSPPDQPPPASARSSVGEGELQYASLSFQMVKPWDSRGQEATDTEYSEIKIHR

Trypanosoma cruzi = experiment: Trypanosoma cruzi phosphomannomutase and mannose-1-phosphate guanylyltransferase assay; format: functional; details: 10 µM
[5] = target: T2, Arginase-2, mitochondrial (Homo sapiens) (UniProt P78540); experiment: in vitro enzyme assay to detect the production of urea directly proportional to the activity of Arginase II; format: functional; details: 33.3 µM; also: in the data most compounds retested in dose-response had high values
T2 sequence (whole entry): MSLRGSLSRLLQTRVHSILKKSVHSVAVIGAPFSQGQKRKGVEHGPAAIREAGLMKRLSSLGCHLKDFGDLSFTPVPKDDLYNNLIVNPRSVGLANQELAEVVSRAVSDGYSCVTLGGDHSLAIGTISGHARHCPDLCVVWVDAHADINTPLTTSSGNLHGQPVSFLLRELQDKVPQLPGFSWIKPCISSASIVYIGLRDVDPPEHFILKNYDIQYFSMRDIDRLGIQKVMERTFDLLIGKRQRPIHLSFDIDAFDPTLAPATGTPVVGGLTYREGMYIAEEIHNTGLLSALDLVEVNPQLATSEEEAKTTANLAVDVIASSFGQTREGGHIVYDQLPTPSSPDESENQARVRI

[6] = target: T3, Proteasome subunit beta (Trypanosoma cruzi) (UniProt O96673); experiment: Trypanosoma cruzi proteasome chymotrypsin-like activity (TcProtChymo) assay.; also: in the data most compounds retested in dose-response had high values; format: functional; details: 9.37 µM
T3 sequence (whole entry): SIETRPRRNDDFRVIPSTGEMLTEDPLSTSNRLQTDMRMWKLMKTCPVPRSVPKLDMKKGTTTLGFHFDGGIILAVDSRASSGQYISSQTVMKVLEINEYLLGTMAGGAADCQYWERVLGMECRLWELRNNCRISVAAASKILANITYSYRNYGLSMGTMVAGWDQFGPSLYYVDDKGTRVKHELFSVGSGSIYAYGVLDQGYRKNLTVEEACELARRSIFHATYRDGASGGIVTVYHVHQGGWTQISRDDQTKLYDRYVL

Homo sapiens = species on record: Homo sapiens; experiment: To identify inhibition of the IFN signalling (Jak-Stat) pathway via expression of an eGFP reporter gene under the control of an IFN-stimulated response element (ISRE) containing MxA promoter.; format: functional; details: 30 µM
[7] = target: T4, Tyrosyl-tRNA synthetase, putative (Trypanosoma cruzi (strain CL Brener)) (UniProt Q4DSP6); experiment: Trypanosoma cruzi tyrosyl tRNA synthetase (TcYRS) _High Tyrosine SOP; format: functional; details: 30 µM; also: in the data most compounds retested in dose-response had high values
T4 sequence (whole entry): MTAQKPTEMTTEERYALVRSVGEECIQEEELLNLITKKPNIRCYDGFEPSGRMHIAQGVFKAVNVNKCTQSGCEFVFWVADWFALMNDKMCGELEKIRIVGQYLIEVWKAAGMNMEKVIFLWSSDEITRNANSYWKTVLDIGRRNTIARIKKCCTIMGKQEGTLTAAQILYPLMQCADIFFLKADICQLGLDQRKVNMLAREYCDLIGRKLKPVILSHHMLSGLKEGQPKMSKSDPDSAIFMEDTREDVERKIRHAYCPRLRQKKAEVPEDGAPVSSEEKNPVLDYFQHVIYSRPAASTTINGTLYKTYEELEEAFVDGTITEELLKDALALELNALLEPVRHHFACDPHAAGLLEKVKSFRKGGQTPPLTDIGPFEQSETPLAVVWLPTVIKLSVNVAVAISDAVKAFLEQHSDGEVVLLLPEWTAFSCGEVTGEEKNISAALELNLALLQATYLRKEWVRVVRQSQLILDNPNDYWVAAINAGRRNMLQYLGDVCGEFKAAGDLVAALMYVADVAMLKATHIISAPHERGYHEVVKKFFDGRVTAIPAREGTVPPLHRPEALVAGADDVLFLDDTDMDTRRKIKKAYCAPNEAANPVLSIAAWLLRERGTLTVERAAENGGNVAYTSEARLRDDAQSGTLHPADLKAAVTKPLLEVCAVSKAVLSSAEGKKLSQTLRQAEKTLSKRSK

[8] = target: T4, Tyrosyl-tRNA synthetase, putative (Trypanosoma cruzi (strain CL Brener)); experiment: Trypanosoma cruzi tyrosyl tRNA synthetase (TcYRS) SOP; format: functional; details: 30 µM
[9] = target: Chromo domain-containing protein 1 (Saccharomyces cerevisiae (strain ATCC 204508 / S288c) (Baker's yeast)) (UniProt P32657); experiment: ScCHD-1 Enzyme Inhibition Assay; format: functional; details: 30 µM; also: in the data most compounds retested in dose-response had high values
Chain of Chromo domain-containing protein 1 (Saccharomyces cerevisiae (strain ATCC 204508 / S288c) (Baker's yeast)) (P32657 whole entry, the tested form may be a part): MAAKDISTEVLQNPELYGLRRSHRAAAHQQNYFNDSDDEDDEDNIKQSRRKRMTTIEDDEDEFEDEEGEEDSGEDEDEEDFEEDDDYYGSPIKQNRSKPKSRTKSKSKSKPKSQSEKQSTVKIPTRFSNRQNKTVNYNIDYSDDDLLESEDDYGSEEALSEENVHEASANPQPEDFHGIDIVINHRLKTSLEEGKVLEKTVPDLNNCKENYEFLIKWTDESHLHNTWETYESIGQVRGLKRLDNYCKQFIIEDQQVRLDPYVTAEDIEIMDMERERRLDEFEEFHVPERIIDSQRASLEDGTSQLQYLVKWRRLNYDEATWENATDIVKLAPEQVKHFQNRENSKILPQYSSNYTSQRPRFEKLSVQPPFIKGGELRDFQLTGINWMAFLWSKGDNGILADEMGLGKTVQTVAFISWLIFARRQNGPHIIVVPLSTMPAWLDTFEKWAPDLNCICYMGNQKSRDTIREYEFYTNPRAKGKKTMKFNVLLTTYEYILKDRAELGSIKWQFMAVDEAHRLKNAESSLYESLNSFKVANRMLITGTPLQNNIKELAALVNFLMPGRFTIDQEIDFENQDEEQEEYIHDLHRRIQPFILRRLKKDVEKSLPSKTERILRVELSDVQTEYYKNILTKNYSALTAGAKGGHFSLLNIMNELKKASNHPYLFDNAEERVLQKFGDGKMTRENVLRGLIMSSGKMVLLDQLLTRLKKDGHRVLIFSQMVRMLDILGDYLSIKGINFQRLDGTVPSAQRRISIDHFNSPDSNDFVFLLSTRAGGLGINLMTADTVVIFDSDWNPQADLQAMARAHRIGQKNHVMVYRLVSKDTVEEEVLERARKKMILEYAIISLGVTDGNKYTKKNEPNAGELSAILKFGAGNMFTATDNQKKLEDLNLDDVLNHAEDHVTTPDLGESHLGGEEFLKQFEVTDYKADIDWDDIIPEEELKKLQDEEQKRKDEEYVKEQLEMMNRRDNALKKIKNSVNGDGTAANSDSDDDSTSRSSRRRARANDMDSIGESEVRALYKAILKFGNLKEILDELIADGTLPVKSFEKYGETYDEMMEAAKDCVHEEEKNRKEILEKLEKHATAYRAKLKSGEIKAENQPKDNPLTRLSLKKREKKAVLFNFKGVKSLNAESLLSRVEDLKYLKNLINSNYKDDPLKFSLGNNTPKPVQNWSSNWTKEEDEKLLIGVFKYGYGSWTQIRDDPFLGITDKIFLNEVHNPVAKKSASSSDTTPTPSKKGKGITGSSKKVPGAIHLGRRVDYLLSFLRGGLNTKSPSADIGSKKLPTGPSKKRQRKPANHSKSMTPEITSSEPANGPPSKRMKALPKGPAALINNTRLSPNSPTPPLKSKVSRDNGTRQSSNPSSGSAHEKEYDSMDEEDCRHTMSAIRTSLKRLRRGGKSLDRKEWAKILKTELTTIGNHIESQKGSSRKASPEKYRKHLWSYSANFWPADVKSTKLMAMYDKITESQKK

Structure (SMILES) | Percent Effect [1] [%] | Percent Effect [2] [%] | Percent Effect [3] [%] | Percent Effect [4] [%] | Percent Effect (Trypanosoma cruzi) [%] | Percent Effect [5] [%] | Percent Effect [6] [%] | Percent Effect (Homo sapiens) [%] | Percent Effect [7] [%] | Percent Effect [8] [%] | Percent Effect [9] [%]
CCCn1nc(C2CCNCC2)n(Cc2ccccc2)c1=O | -2.26 | 13.5 | -3.97 | 17 | 7.34 | -5.71 | 10.2 | 0.924 | 5.82 | 14.6 | -1.76
Cc1nccn1CC1CCCN1S(=O)(=O)Cc1ccccc1 (stereo not given) | -4.51 | 5.06 | 2.14 | 4.66 | 3.49 | 1.9 | -0.573 | -9.27 | 2.46 | 3.8 | -0.456
CN(c1ccncn1)C1CC2(CCN(C(=O)c3cccs3)C2)C1 (stereo not given) | -5.11 | 1.35 | 1.54 | 8.09 | 2.96 | -2.09 | 1.09 | 11.6 | -6.45 | -6.49 | -17.8
CCn1cnnc1C1CCN(C(=O)c2cc3c(s2)CCC3)CC1 | -5.61 | 20.2 | -5.35 | 8.78 | 6.52 | -7.22 | 20.2 | -5.6 | 8.37 | 21.5 | -4.66
O=C(NCCC(=O)N1CCCCCC1)c1c(O)cc(F)cc1F | -5.59 | 7.79 | 1.53 | -4.08 | 7.35 | -4 | 9.78 | 6.03 | 2.86 | 14.1 | -20.3
CCOCC1CN(C(=O)C2=CCCC2)Cc2cnn(CC)c21 (stereo not given) | -2.5 | 16.2 | -0.303 | 0.664 | 3.62 | 3.5 | 19.9 | 9.89 | 3.24 | 12.8 | -2.18
CC(C)OCc1ncn2c1CN(Cc1ccc(F)cc1)CCC2 | -4.79 | 8.11 | 2.07 | 2.94 | -4.79 | -6.05 | 22 | -10.1 | 3.24 | 12.8 | -0.808
COCCc1noc(CN(C)C2CCCN(c3ccc(C)nn3)C2)n1 (stereo not given) | -2.39 | 2.67 | -6.26 | 0.801 | 3.41 | 1.56 | 11.9 | -8.02 | 4.92 | 6.17 | -2.05
CC(Cn1cccn1)NC(=O)Nc1ccc(F)cc1 (stereo not given) | 0.465 | 6.94 | -0.867 | -4.43 | -5.15 | 1.77 | 22.1 | 9.63 | 1.05 | 0 | -1.51
CCCn1nc2c(cc1=O)CN(Cc1cc(C)on1)CC2 | -5.31 | -2.7 | -46.3 | 0.285 | -1.76 | 7.08 | 17.8 | 9.88 | 6.93 | 6.1 | -7.36
Cc1ccc(=O)n(CC2(O)CCN(Cc3cnc(C)nc3)CC2)n1 | -6.32 | 6.76 | 4.75 | -1.5 | -2.96 | -3.48 | 11.9 | 17.5 | -1.07 | 3.9 | 5.12
Cc1nn(C)c(N2CCOCC2)c1CNC1CCc2ccccc2C1 (stereo not given) | -2.57 | 15.2 | -15 | 9.25 | 3.12 | -2.28 | -2.87 | 8.26 | 9.36 | 16.5 | -4.44
Cc1ccc(C(=O)N2CCn3cc(CN4CCCCC4)nc3C2)o1 | -1.62 | -2.6 | 0.425 | -11.1 | -1.48 | 21.3 | 5.57 | 1.99 | -4.23 | -6.41 | 8.37
COCC(=O)N1CCC(c2nc3ccc(-c4ccccc4)cn3n2)CC1 | 1.49 | -153 | 4.81 | 3.2 | -1.19 | 4.79 | 13.4 | 15.6 | 0 | 3.7 | -1.08
O=C(NCCOc1ccc2c(c1)OCO2)C1CC(=O)N(CC2CC2)C1 (stereo not given) | -2.83 | 18.4 | 1.65 | -9.9 | 6.82 | 0 | 9.56 | -20.7 | 6.4 | 23.5 | -7.44
Cc1nc(C)n(CC2CCCCN2CC(=O)N(C)Cc2ccco2)n1 (stereo not given) | -1.21 | 0 | 13.5 | 5.38 | 2.45 | 0.21 | 11.9 | 5.11 | 0 | -2.35 | -7.89
CCC1=N[C@@]2(CC[C@@H]3CN(C(=O)NCC(C)C)C[C@@H]32)C(=O)N1CC(C)C | -3.96 | 8 | 0.0094 | 5.84 | 4.25 | -55 | 12.8 | 2.46 | 8.33 | 10 | -6.18
Cc1nc(N2CCCC2)nc2c1CN(C(C)C)CC2 | -5.79 | 21.3 | -1.49 | 4.47 | 3.28 | -51.8 | 1.71 | -7.95 | 6.25 | 17.5 | -11.2
CO[C@H]1CCN(S(=O)(=O)c2cn(C)cn2)[C@H]1Cc1cccnc1 | -3.74 | 8 | -3.32 | -5.55 | 6.37 | -49.6 | 7.86 | -0.203 | 3.12 | 15 | -9.19
Cc1ccc(C)c(C(NC(=O)C(C)(C)C)c2cccnc2)c1 (stereo not given) | -1.95 | 13 | 3.34 | -1.13 | 4.63 | -0.645 | 14.3 | 21.8 | 4.23 | 6.41 | -10.2
